# CYP2C9 activ: CYP2C9 (human) activation. actives 1.4% (n = 96,000). P11712. AID 1024. activation factor at 5 µM. recombinant CYP2C9, luciferin-H conversion, luminescence; stronger effect = higher value; factor 1 = untreated enzyme, 0 = blocked;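 active = activation factor of 2 or more for CYP2C9 at a 5 µM dose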;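 note: 0 = sulfaphenazole-blocked wells and 1 = vehicle-only wells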
# Measles CPE: protection of cells from measles virus | Measles virus-infected cells, CPE protection, absorbance | protection (pct of control), % at 4 µM | actives 1.5% (n = 140,000); in the data active = protection mostly above about 24%, no sharp cut-off; inactive = mostly below about 26%
# CYP2C19 act: cytochrome P450 2C19 (human) activation. recombinant CYP2C19, luciferin-H EGE luminescence; stronger effect = higher value; 0 = fully inhibited enzyme, 1 = untreated enzyme. activation factor at 5 µM. 96,000 tested, under 10 active. AID 1025;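 active = activation factor of at least 2 at 5 µM in the primary screen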;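 note: 0 = wells with 2.5 mM tranylcypromine and 1 = vehicle-only wells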
# Target sequence (P33261 whole entry, looked up): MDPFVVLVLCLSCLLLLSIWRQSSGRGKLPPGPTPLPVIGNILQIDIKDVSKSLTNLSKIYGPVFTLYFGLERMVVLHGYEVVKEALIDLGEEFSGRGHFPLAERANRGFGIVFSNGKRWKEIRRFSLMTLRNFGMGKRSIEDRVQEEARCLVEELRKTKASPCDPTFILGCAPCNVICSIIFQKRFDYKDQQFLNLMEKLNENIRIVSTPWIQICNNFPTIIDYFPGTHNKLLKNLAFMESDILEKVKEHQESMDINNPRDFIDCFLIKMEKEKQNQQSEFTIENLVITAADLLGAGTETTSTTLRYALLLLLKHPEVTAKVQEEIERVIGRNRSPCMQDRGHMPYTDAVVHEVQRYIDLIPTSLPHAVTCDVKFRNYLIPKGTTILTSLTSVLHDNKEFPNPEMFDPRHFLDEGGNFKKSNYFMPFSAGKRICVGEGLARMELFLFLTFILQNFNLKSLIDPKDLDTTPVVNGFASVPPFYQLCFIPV
# CYP2C9 inhib: inhibitors of human CYP2C9; P11712; CYP2C9 Supersomes, luciferin-H conversion, luminescence; inhibition, % at 5 µM; actives 20% (n = 96,000);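 active = blocking of liver enzyme CYP2C9 beyond about 50% at 5 µM, limit read from the data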
# CYP2C19 inhib: human CYP2C19 inhibition; P33261; CYP2C19 Supersomes, luciferin-H EGE luminescence, 30 min; inhibition, % at 5 µM; actives 21% (n = 96,000); AID 778;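 active = CYP2C19 inhibition above a set limit at 5 µM in the primary screen, cut at about 50% in these data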;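 note: plate controls were negative control wells for no effect and 2.5 mM tranylcypromine positive control for full effect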
# Active calls of the source: *; x = no result given. An excerpt weighted towards active compounds, which were near 22% of everything screened.
SMILES,CYP2C9 activ,Measles CPE,CYP2C19 act,CYP2C9 inhib,CYP2C19 inhib
CCOc1ccc(/C=N/NC(=O)c2ccc(Cn3cc([N+](=O)[O-])cn3)o2)cc1,0.4,17.5,0.9,58.8*,5.5
CCCCc1nc2ccccc2c(=O)n1NC(=O)c1c(O)c2c(n(CC(C)C)c1=O)CCCC2,0.4,11.6,0.8,60.3*,15.1
CSc1nnc(C)c(=O)n1COC(=O)COc1ccccc1C,x,6.4,x,x,x
Brc1cccc(C2CC(c3ccccc3)n3nnnc3N2)c1 (configuration not stated),0.2,12.0,0.2,80.3*,77.6*
CCOC(=O)C1=C(CNCc2ccc(C)cc2)NC(=O)NC1c1cc(C)ccc1C (configuration not stated),0.5,15.0,0.5,54.9*,47.2
CCOC(=O)COc1ccccc1C1Nc2ccccc2C(=O)N1c1cccc(Cl)c1 (configuration not stated),0.8,20.3,0.4,17.3,64.2*
CCOC(=O)CNC(=O)Cn1cnc2c(nnn2-c2cccc(Cl)c2)c1=O,1.4,5.4,0.9,-43.9,10.0
COc1ccc(OCCOC(=O)Nc2ccccc2)cc1,0.6,2.3,0.2,44.8,81.6*
COc1ccc2c(c1)OC13CCN(C)CC1C2C(C(=O)c1ccc(F)cc1)C(=O)N3 (configuration not stated),x,13.8,x,x,x
Cc1cc(S(=O)(=O)N(Cc2ccc(F)cc2)CC2CCCO2)ccc1-n1cnnn1 (configuration not stated),0.9,25.6,0.4,13.3,56.3*
CCOc1ccc2nc(NC(NC(C)=O)(C(=O)OC)C(F)(F)F)sc2c1 (configuration not stated),0.9,9.2,0.4,5.8,57.8*
COc1ccccc1CN1CCN(C(=O)c2ccncc2)CC1,0.9,20.6,0.1,11.6,86.6*
NC(=O)Cn1nnc(-c2ccccc2NC(=O)c2cnccn2)n1,0.9,19.3,1.1,8.9,-10.9
O=C1SC(c2ccccc2)=C/C1=C\N1CCCCC1,0.6,3.0,0.4,41.4,57.2*
CCOc1ccc(OCC)c(NC(=O)C2C3C=CC(O3)C2C(=O)NCc2ccco2)c1 (configuration not stated),0.6,8.7,0.5,36.8,50.9*
COc1ccc(O[C@H]2C=C[C@@H](c3ccccc3)O[C@@H]2COC(=O)CC/C(C)=N/OC[C@@H](O)[C@H]2O[C@@H]3OC(C)(C)O[C@@H]3[C@H]2O)cc1,x,4.8,x,x,x
CCOc1ccccc1-c1nc(-c2ccc(NC(=O)Cc3ccccc3OC)cc2)no1,2*,7.0,0.5,-104.2,52.1*
Cc1ccc(C)c(-n2c(C)cc(/C=N/NC(=O)c3c(C)nc4cc(C)ccn34)c2C)c1,x,14.6,x,x,x
COc1ccc(NC(=O)Cc2coc3cc(C)ccc23)cc1S(=O)(=O)N1CCOCC1,x,3.8,x,x,x
COc1ccc(S(=O)(=O)NCc2ccc3c(c2)cc(C)n3C)cc1,0.8,19.9,0.2,17.7,75.8*
C=CCn1c(NCc2ccccc2)nc2ccccc21,1,12.4,0.6,-1.2,35.1
CC(C)(C)C1=C(C#N)C(c2ccncc2)C(C#N)=C(N)O1 (configuration not stated),x,4.9,x,x,x
Cc1ccc(S(=O)(=O)NNC(=O)NC23CC4CC(CC(C4)C2)C3)cc1,x,7.5,x,x,x
CCOC(=O)C1CCN(C(=S)Nc2cc(OC)c(OC)cc2C(=O)OC)CC1,0.8,2.6,0,17.9,99.6*
Cc1csc(NC(=O)c2cccs2)n1,0.5,10.1,0.1,53.6*,94.5*
SMILES,CYP2C9 activ,Measles CPE,CYP2C19 act,CYP2C9 inhib,CYP2C19 inhib
O=C(CCCNS(=O)(=O)c1cccs1)N1CCc2ccccc2C1,1.6,13.4,0.4,-61.8,55.3*
c1ccc2c(c1)ncn2CCC1CCCCC1,0.4,5.8,0.1,58.0*,92.2*
N#CCSc1nnc(COc2ccccc2)n1-c1ccccc1,x,2.7,x,x,x
CC1CCCCN1S(=O)(=O)c1ccccc1[N+](=O)[O-] (configuration not stated),x,7.6,x,x,x
CC1=CCC(COC(=O)Nc2ccccc2)CC1 (configuration not stated),0.9,18.0,0.5,8.4,45.8
O=C(CSc1ccc(-c2ccc(Cl)cc2)nn1)Nc1ccc2c(c1)OCCO2,x,19.7,x,x,x
Cc1ccc2nsnc2c1S(=O)(=O)N1CCCC1,1.3,11.0,0.6,-33.0,37.4
COc1ccc2cc(C(=O)c3ccccc3)c(=O)oc2c1,1.5,4.9,0.1,-52.2,92.2*
O=C(O)CN1C(=O)c2cccc(Oc3ccc(Cl)cc3)c2C1=O,0.6,6.3,1.1,44.7,-6.1
CCN(CC)S(=O)(=O)c1cccc(-c2nnc(SCC(=O)c3cc(C)n(C4CC4)c3C)o2)c1,0.3,x,0.4,69.7*,64.1*
CC(C)C(=O)Nc1cc(C(F)(F)F)ccc1N1CCOCC1,0.8,1.6,0.9,21.1,11.0
C=CCOC(=O)/C(=C/c1ccco1)NC(=O)/C=C/c1ccccc1,0.3,6.4,0.2,73.4*,77.3*
CCOC(=O)c1sc(NS(=O)(=O)c2cc(C)ccc2C)nc1C,0.1,3.9,0.6,94.0*,44.8
CC(C)CC(=O)N1CCN(Cc2cccc(F)c2)CC1,1,4.0,0.4,-4.0,59.0*
Cc1cccc(NC(=O)C2CCCN(S(=O)(=O)c3cccc4cccnc34)C2)c1 (configuration not stated),1.1,8.1,0.2,-11.2,80.9*
COc1ccc(C(=O)N2CCC(C(=O)Nc3ccc4c(c3)OCCO4)CC2)cc1,0.9,12.9,1,11.0,-3.0
COc1ccc(C(=O)c2ccccc2Cl)cc1,2.5*,20.9,0.2,-154.0,81.3*
CCOc1cc(-c2c(C#N)c(N)nc3c2CCc2ccccc2-3)ccc1O,x,26.4,x,x,x
CCOC(=O)C(C(C)=O)C(c1ccc(OCCC(C)C)cc1)C(C(C)=O)C(=O)OCC (configuration not stated),x,5.8,x,x,x
COC(=O)c1ccc(-n2nnnc2SCc2ccccc2OC)cc1,0.6,3.2,0.9,42.1,6.1
c1cncc(C(c2nnnn2C2CCCC2)N2CCCC2)c1 (configuration not stated),0.9,1.3,1,7.3,-4.7
CN(CC(=O)N1CCN(c2cccc(Cl)c2)CC1)S(=O)(=O)c1cccs1,0.2,14.1,0.2,80.7*,81.5*
Cc1cc(-c2ccccc2)n2ncc(C#N)c2n1,1.1,15.4,0.9,-10.1,6.7
CSC1=NCCN1C(=O)c1c(-c2ccccc2Cl)noc1C,0.8,1.2,0.3,18.5,71.2*
CCOC(=O)Cc1csc(NC(=O)c2ccc(Br)s2)n1,0,15.0,0.2,99.5*,77.7*
CC1=C(C(=O)OCC2CCCO2)C(c2cccc(C(F)(F)F)c2)C2=C(CC(c3ccco3)CC2=O)N1 (configuration not stated),0.1,2.8,0.1,88.1*,94.2*
